Laboratory results reported in the supplement of paper PMC8371130.
Where a name gives a salt, the structure may show the parent alone.

The compounds below were run on HL-1 (assay: relative cell viability (CellTiter-Glo) vs DMSO control (% of DMSO control); higher = more viable cells). Settings: oxygen condition: hypoxia 48 h (1% O2) + reoxygenation 24 h; 5000 nM.
Method in brief: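 HL-1 mouse atrial cardiomyocytes were plated in 384-well plates at 1000 cells per well together with compounds at 40, 200, 1000 or 5000 nM in 0.01% DMSO. One day later, cells went to a hypoxic workstation (1% O2) for 48 h, then were reoxygenated for 24 h in a normal incubator, or stayed in normoxia for the same time. Cell viability was read by CellTiter-Glo luminescence and normalised to vehicle-treated control cells.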

**Q.** CCOCC(O)COc1ccc(NC(=O)CC[S+](C)C)cc1 (stereo not drawn) [Suplatast tosylate] was tested. Which relative cell viability did it give?
**A.** The relative cell viability was 107.

**Q.** For CCN(CC)CCOC(=O)C(c1ccccc1)c1ccccc1 [Adiphenine HCl], which relative cell viability is on record?
**A.** The relative cell viability was 108.

**Q.** Which relative cell viability does the source give for NC(=O)c1cn(Cc2c(F)cccc2F)nn1 [Rufinamide] here?
**A.** Its relative cell viability is 112.

**Q.** Which relative cell viability does the source give for COc1nc(C)nc(Cl)c1NC1=NCCN1 [Moxonidine] here?
**A.** Its relative cell viability is 112.

**Q.** Which relative cell viability does the source give for NC(=O)c1ncn([C@@H]2O[C@H](CO)[C@@H](O)[C@H]2O)n1 [Ribavirin] here?
**A.** Its relative cell viability is 101.

**Q.** For CN1CCC(=C2c3ccccc3CC(=O)c3sccc32)CC1 [Ketotifen fumarate], which relative cell viability is on record?
**A.** Its relative cell viability is 113.

**Q.** How did the relative cell viability turn out when O=C1c2ccccc2C(=O)C1c1ccccc1 [Phenindione] was run?
**A.** The relative cell viability was 113.

**Q.** How did the relative cell viability turn out when O=P(O)(O)C(Cl)(Cl)P(=O)(O)O [Clodronate Disodium] was run?
**A.** Its relative cell viability is 115.

**Q.** With COc1ccc2[nH]c([S@@+]([O-])Cc3ncc(C)c(OC)c3C)nc2c1 [Esomeprazole sodium] as the compound, how does the relative cell viability read?
**A.** Its relative cell viability is 106.

**Q.** CO[C@H]1C(=O)[C@]2(C)[C@@H](OC)C[C@H]3OC[C@@]3(OC(C)=O)[C@H]2[C@H](OC(=O)c2ccccc2)[C@]2(O)C[C@H](OC(=O)[C@H](O)[C@@H](NC(=O)OC(C)(C)C)c3ccccc3)C(C)=C1C2(C)C [Cabazitaxel] was tested. Which relative cell viability did it give?
**A.** The relative cell viability was 36.6.

**Q.** For Nc1cccc2c1CN(C1CCC(=O)NC1=O)C2=O (stereo not drawn) [Lenalidomide], which relative cell viability is on record?
**A.** Its relative cell viability is 111.

**Q.** For CCCN[C@H]1CCc2nc(N)sc2C1 [Pramipexole], which relative cell viability is on record?
**A.** Its relative cell viability is 108.

**Q.** C#C[C@]1(O)CC[C@H]2[C@@H]3CCc4cc(O)ccc4[C@H]3CC[C@@]21C [Ethinyl Estradiol] was tested. Which relative cell viability did it give?
**A.** The relative cell viability was 107.

**Q.** How did the relative cell viability turn out when Cc1cnc(C(=O)NCCc2ccc(S(=O)(=O)NC(=O)NC3CCCCC3)cc2)cn1 [Glipizide] was run?
**A.** The relative cell viability was 109.

**Q.** For O=C1N=C(O)NC1(c1ccccc1)c1ccccc1 [Phenytoin sodium], which relative cell viability is on record?
**A.** Its relative cell viability is 111.

Same assay, conditions: oxygen condition: normoxia 72 h; 40 nM

**Q.** With N[C@@H](CSCCCO)C(=O)O [Fudosteine] as the compound, how does the relative cell viability read?
**A.** The relative cell viability was 106.

**Q.** With Nc1nnc(-c2cccc(Cl)c2Cl)c(N)n1 [Lamotrigine] as the compound, how does the relative cell viability read?
**A.** The relative cell viability was 106.

**Q.** Cn1nnc2c(C(N)=O)ncn2c1=O [Methazolastone] was tested. Which relative cell viability did it give?
**A.** Its relative cell viability is 114.

**Q.** How did the relative cell viability turn out when COCCc1ccc(OCC(O)CNC(C)C)cc1 (stereo not drawn) [Metoprolol tartrate] was run?
**A.** The relative cell viability was 77.9.

**Q.** Which relative cell viability does the source give for CC(=O)OCC[N+](C)(C)C [Acetylcholine chloride] here?
**A.** The relative cell viability was 91.7.

**Q.** With NS(=O)(=O)c1cc2c(cc1Cl)NCNS2(=O)=O [Hydrochlorothiazide] as the compound, how does the relative cell viability read?
**A.** Its relative cell viability is 110.

**Q.** Which relative cell viability does the source give for CCN(CC)CCNC(=O)c1c(C)[nH]c(/C=C2\C(=O)Nc3ccc(F)cc32)c1C [Sunitinib Malate] here?
**A.** The relative cell viability was 105.

**Q.** For Cc1ncc(C[n+]2csc(CCO)c2C)c(N)n1 [Thiamine HCl], which relative cell viability is on record?
**A.** Its relative cell viability is 99.4.

**Q.** For CCCCCCCCCCC[C@@H](C[C@@H]1OC(=O)[C@H]1CCCCCC)OC(=O)[C@H](CC(C)C)NC=O [Orlistat], which relative cell viability is on record?
**A.** The relative cell viability was 108.

**Q.** How did the relative cell viability turn out when O=c1c(-c2ccc(O)cc2)coc2cc(O)ccc12 [Daidzein] was run?
**A.** The relative cell viability was 107.

**Q.** With O=C(O)/C=C/c1ccc(Cn2ccnc2)cc1 [Ozagrel] as the compound, how does the relative cell viability read?
**A.** The relative cell viability was 105.

**Q.** Which relative cell viability does the source give for Cc1cccc(C)c1NC(=O)C1CCCCN1C (stereo not drawn) [Mepivacaine HCl] here?
**A.** Its relative cell viability is 102.

**Q.** Which relative cell viability does the source give for CC[C@@]1(O)C(=O)OCc2c1cc1n(c2=O)Cc2cc3c(CN(C)C)c(O)ccc3nc2-1 [Topotecan HCl] here?
**A.** Its relative cell viability is 52.3.

**Q.** For N[C@@H]1CCCCN(c2c(F)cc3c(=O)c(C(=O)O)cn(C4CC4)c3c2Cl)C1 [Besifloxacin HCl], which relative cell viability is on record?
**A.** Its relative cell viability is 101.

**Q.** With O=P(O)(O)C(O)(Cn1ccnc1)P(=O)(O)O [Zoledronic Acid] as the compound, how does the relative cell viability read?
**A.** The relative cell viability was 104.

**Q.** For C#Cc1cccc(Nc2ncnc3cc(OCCOC)c(OCCOC)cc23)c1 [Erlotinib HCl], which relative cell viability is on record?
**A.** Its relative cell viability is 112.

**Q.** How did the relative cell viability turn out when CCCOc1ccc(C(=O)OCCN(CC)CC)cc1N [Proparacaine HCl] was run?
**A.** Its relative cell viability is 103.

**Q.** Which relative cell viability does the source give for C[C@]12CC[C@H](O)CC1=CC[C@@H]1[C@@H]2CC[C@]2(C)C(c3cccnc3)=CC[C@@H]12 [Abiraterone] here?
**A.** Its relative cell viability is 61.2.

**Q.** COc1ccc2[nH]c([S@@+]([O-])Cc3ncc(C)c(OC)c3C)nc2c1 [Esomeprazole magnesium] was tested. Which relative cell viability did it give?
**A.** Its relative cell viability is 104.

**Q.** With NC(=O)CC[C@H](N)C(=O)O [L-Glutamine] as the compound, how does the relative cell viability read?
**A.** The relative cell viability was 102.

**Q.** How did the relative cell viability turn out when CS(=O)(=O)c1ccc(C(=O)Nc2ccc(Cl)c(-c3ccccn3)c2)c(Cl)c1 [Vismodegib] was run?
**A.** Its relative cell viability is 104.

**Q.** With N#CC[C@H](C1CCCC1)n1cc(-c2ncnc3[nH]ccc23)cn1 [Ruxolitinib] as the compound, how does the relative cell viability read?
**A.** The relative cell viability was 99.8.

**Q.** For CC[C@@H]1/C=C(\C)C[C@H](C)C[C@H](OC)[C@H]2O[C@@](O)(C(=O)C(=O)N3CCCC[C@H]3C(=O)O[C@H](/C(C)=C/[C@@H]3CC[C@H](Cl)[C@H](OC)C3)[C@H](C)[C@@H](O)CC1=O)[C@H](C)C[C@@H]2OC [Pimecrolimus], which relative cell viability is on record?
**A.** The relative cell viability was 96.8.
